Data taken from PubChem BioAssay AID2576 (National Center for Advancing Translational Sciences (NCATS), 2010).
Records with an inconclusive call do not appear. A number with no mark means an inactive call. The source made the active and inactive calls. Calls follow the shape of the dose curve; as a rule, active = well fitted activation curve with a large enough effect; inconclusive = small, poorly fitted or top-dose-only effect, or effect the other way; inactive = flat fitted curve, though single readings scatter.

Target: Pyruvate kinase PKM (Homo sapiens) (UniProt P14618)
Sequence (P14618 whole entry, looked up, canonical isoform): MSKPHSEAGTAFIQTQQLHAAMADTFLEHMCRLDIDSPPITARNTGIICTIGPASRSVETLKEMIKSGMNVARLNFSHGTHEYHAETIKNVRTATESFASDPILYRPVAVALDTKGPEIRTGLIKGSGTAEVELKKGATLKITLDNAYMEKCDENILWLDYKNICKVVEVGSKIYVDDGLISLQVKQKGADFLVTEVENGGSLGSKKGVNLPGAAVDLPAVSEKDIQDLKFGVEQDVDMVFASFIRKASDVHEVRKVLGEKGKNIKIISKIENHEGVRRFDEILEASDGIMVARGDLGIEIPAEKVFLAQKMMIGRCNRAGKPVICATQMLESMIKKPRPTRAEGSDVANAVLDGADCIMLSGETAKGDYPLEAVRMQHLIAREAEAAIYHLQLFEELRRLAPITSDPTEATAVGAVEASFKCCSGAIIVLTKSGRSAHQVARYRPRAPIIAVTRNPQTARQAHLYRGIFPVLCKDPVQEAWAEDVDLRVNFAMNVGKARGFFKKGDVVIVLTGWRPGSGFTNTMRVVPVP
Experiment: Secondary LDH Assay for Activators of Human Pyruvate Kinase M2 isoform: for Probe SAR
Conditions: purified hPK-M2, LDH-coupled NADH fluorescence kinetic; series mostly up to 58.4 µM; activation: at the top concentration
Source text: NIH Chemical Genomics Center [NCGC] Matthew G. Vander Heiden, M.D., Ph.D. [Harvard Medical School, 77 Avenue Louis Pasteur, Boston, MA 02115] NCGC Assay Overview: Human pyruvate kinase muscle 2 (hPK-M2)enzyme was supplied as a highly purified (>95% pure) preparation from Harvard Medical School and a secondary assay was used to evaluate compounds. This assay couples the formation of pyruvate from hPK-M2 using lactate dehydrogenase (LDH) and NADH. The depletion of NADH is followed in a fluorescent-based kinetic assay that follows the formation of pyruvate to lactate, as catalyzed LDH (described by Hannaert et al., 2002)1 Pyruvate kinase substrates, PEP and ADP, were present in the assay at 0.1 mM and 4 mM respectively. In this kinetic assay initial rates were determined by following the fluorescence of NADH depletion.
NCGC Assay Protocol Summary: Three uL of substrate mix (final concentration, 50 mM Tris-Cl pH 8.0, 200 mM KCl, 15 mM MgCl2, 0.1 mM PEP, 4.0 mM ADP, and 0.2 mM NADH) was dispensed into black-solid 1536 well plates. 23 nL of compounds were delivered by a pin tool and 1 uL of enzyme mix (final concentrations, 10 nM hPK-M2 and 1 uM of LDH) was added. Plates were immediately placed in ViewLux (Perkin Elmer) and NADH fluorescence was determined at 30 second exposure intervals for between 3 and 6 minutes. Data were normalized to the uninhibited and EC100 activation using known activators such as fructose-bis-phosphate.

SMILES	activation [%]	Potency
O=C1c2ccccc2C(=O)N1c1cccc2cccnc12	1.58	
Cc1ccc2nc(-c3cccs3)c(Nc3ccccc3)n2c1	-15.2	
COc1ccc(Nc2c(-c3ccc(C)o3)nc3ccccn23)cc1	-5.07	
COc1ccc(NS(=O)(=O)c2ccc3c(c2)CCC(=O)N3)cc1	24.1	
Cc1cc2c(s1)c1cnn(Cc3c(Cl)ccc(C)c3F)c(=O)c1n2C		0.562 µM (active)
Cc1ccc(NS(=O)(=O)c2ccc3c(c2)CCCC(=O)N3)cc1C	25.4	
Cc1ccc(N2C(=O)c3ccccc3C2=O)c(C)c1	1.44	
Cc1ccc(N(C)S(=O)(=O)c2ccc3c(c2)CCC(=O)N3)cc1C	0.911	
Cc1ccc(NS(=O)(=O)c2ccc3c(c2)oc(=O)n3C)cc1C	23.2	
Cc1cccc(NS(=O)(=O)c2ccc3c(c2)CCC(=O)N3)c1		1.83 µM (active)
Cc1ccc(NS(=O)(=O)c2ccc(F)cc2)cc1C	14.6	
O=C1c2ccccc2C(=O)N1c1ccc2ncccc2c1	-4.15	
O=C1c2ccccc2C(=O)N1c1cccc(=O)[nH]1	3.56	
O=C1c2ccccc2C(=O)N1c1cccc2cnccc12	-6.12	
Cc1cc2c(s1)c1cnn(Cc3cc(F)ccc3F)c(=O)c1n2C		0.447 µM (active)
Cc1ccccc1OC1=NS(=O)(=O)c2ccccc21	1.19	
O=C1CCc2cc(S(=O)(=O)Nc3ccccc3Cl)ccc2N1	16.6	
Cc1cccc(OC2=NS(=O)(=O)c3ccccc32)c1	2.22	
COc1cccc(N2C(=O)c3ccccc3C2=O)n1	5.33	
Cc1cc(C)n2c(Nc3ccccc3)c(-c3ccc(C)o3)nc2n1	-2.4	

SMILES	activation [%]	Potency
O=C1c2ccccc2C(=O)N1C1CCCCC1	3.59	
Cc1ccc2nc(-c3ccncc3)c(Nc3ccccc3)n2c1	-2.52	
Nc1cc(S(=O)(=O)N2CCN(S(=O)(=O)c3ccc4c(c3)OCCO4)CC2)ccn1	20.4	
COc1ccc(OC2=NS(=O)(=O)c3ccccc32)cc1	1.11	
Cc1ccc(NS(=O)(=O)c2cc3c(cc2Cl)CCC(=O)N3)cc1C		0.461 µM (active)
O=C1c2ccccc2C(=O)N1c1ccccc1O	-4.29	
O=C1c2ccccc2C(=O)N1Cc1ccccn1	6.36	
COc1ccc(N2C(=O)c3ccccc3C2=O)cc1	1.75	
Cc1ccc(NS(=O)(=O)c2ccc3c(c2)CCC(=O)N3)cc1C		0.146 µM (active)
Cc1ccc(NS(=O)(=O)c2cccc(Cl)c2)cc1C	27.6	
Cc1ccc(NS(=O)(=O)c2ccc3c(c2)CCN(C(=O)C(F)(F)F)C3)cc1C	16.1	
CC(=O)Nc1ccc(S(=O)(=O)Nc2ccc(C)c(C)c2)cc1	5.65	
Cc1ccc(NS(=O)(=O)c2ccc3c(c2)N(C)C(=O)CO3)cc1C		1.46 µM (active)
Cc1ccc(NS(=O)(=O)c2cccc(C(=O)O)c2)cc1C	14.2	
Cc1ccc2nc(-c3ccc(C)o3)c(NC3CCCC3)n2c1	-15.3	
Cc1ccc(NS(=O)(=O)c2cc3c(cc2/C=C/c2ccccc2)NC(=O)CO3)cc1C	-4.81	
Cc1cc(N2C(=O)c3ccccc3C2=O)n[nH]1	-8.74	
Cc1ccc(NS(=O)(=O)c2ccc(-c3ccccc3)cc2)cc1C	10.9	
O=S1(=O)N=C(Oc2ccccc2Cl)c2ccccc21	4.09	
Cc1ccn2c(NC3CCCCC3)c(-c3ccc(C)o3)nc2c1	-14.6	
